Source: PubChem BioAssay (Johns Hopkins Ion Channel Center)
CHT inh – inhibitors of human choline transporter CHT. Q9GZV3. CHT-expressing cells, membrane potential dye, choline response; stronger effect = lower value. B-score at 10 µM. actives 0.86% (n = 310,000). AID 488975;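 active = B-score over 3 SD under the library average, and starting fluorescence ratio not unusually high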;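 also: choline stimulus applied at its EC90 after an EC20 pre-addition; B-score computed on integrated fluorescence ratio after choline addition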
CHT allo act – allosterically activates the human high affinity choline transporter; Q9GZV3; CHT-expressing cells, membrane potential dye, choline EC20; stronger effect = higher value; LV-AA mutant CHT in HEK293 cells; B-score at 10 µM; actives 0.49% (n = 310,000); AID 488977;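 active = initial fluorescence not abnormally high and integrated response B-score, plate-corrected, over 3 SD above library mean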
ANO1 activ – activates or potentiates the mouse TMEM16A chloride channel; Q8BHY3; HEK293 TMEM16A/YFP-H148Q/I152L, iodide quench fluorescence; stronger effect = lower value; B-score at 10 µM; actives 0.3% (n = 340,000); AID 623877;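 active = fluorescence-ratio B-score plate-corrected deviation score at least 3 library SD below zero, with starting fluorescence score within 5 deviations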;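 also: channel opened by trigger with iodide after compound preincubation; score built on the fluorescence ratio of max minus min over baseline; more negative score means more quench and so TMEM16A activation or potentiation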
TMEM16A inh – inhibitors of mouse TMEM16A calcium-activated chloride channel. normalized B-score (activity score, 25-100; higher = stronger inhibition) at 10 µM. HEK293 TMEM16A/YFP iodide influx fluorescence, ionomycin. actives 1.2% (n = 310,000). AID 588511;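 active = ratio plate-corrected score three or more library SD toward inhibition, starting fluorescence score within five deviations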;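 also: score derived from kinetic fluorescence span divided by baseline fluorescence per well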
Starred values were filed as active, the others as inactive; i = inactive; . = no result given. Most compounds without a hit are left out; they make up all but 2.3% or so of the library.

SMILES	CHT inh	CHT allo act	ANO1 activ	TMEM16A inh
COc1ccc(CCNCc2cc3ccc(C)cc3[nH]c2=O)cc1OC	i	i	i	i
CC(C)(C)c1ccc(C(=O)c2c[nH]c(C(=O)O)c2)cc1	i	i	i	i
O=C(NCc1ccncc1)c1ccc(NS(=O)(=O)c2ccc(F)cc2)cc1	.	.	i	.
O=C(N/N=C/c1cc(Cl)c(O)c(Cl)c1)c1cc2c(ccc3ccccc32)o1	i	i	i	100*
COc1cc(CNC(=O)c2ccccc2NC(=O)C2=C(C)OCCS2)cc(OC)c1OC	i	i	i	i
COc1cccc(NC(=O)CSc2nnc(-c3ccco3)c(-c3ccco3)n2)c1	-7.4*	i	i	i
COc1ccc(C2=NN(C(=O)CCC(=O)O)C(c3ccccc3OC)C2)cc1 (configuration not stated)	i	i	i	i
COc1ccc([C@H]2/C=C\CN(C(=O)c3ccc(C)cc3)[C@@H](C)C(=O)N2Cc2ccc(F)cc2)cc1	i	i	i	i
COC(=O)c1ccc(COc2cccc3c2CCN(Cc2ccccc2)C3=O)o1	i	i	i	i
COC(=O)Cn1c(CN2CCC(Cc3ccccc3)CC2)nc2c1c(=O)n(C)c(=O)n2C	i	i	i	25*
COc1ccccc1CNC(=O)/C(C#N)=C/c1ccc(OC)c(OC)c1OC	i	i	i	i
c1ccc(-c2c(-c3ccccc3)n(Cc3ccco3)c3ncnc(NCCCn4ccnc4)c23)cc1	i	i	i	100*
CCCn1c(SC(C)C(=O)NCC2CCCO2)nc2sc3c(c2c1=O)CCC3 (configuration not stated)	i	i	i	i
CCOC(=O)c1c(NC(=O)CSc2nnc(C)s2)sc2c1CCN(C)C2	i	7.6*	i	i
CCCCCCCCN1N=N[C@H]2[C@H]1[C@@H]1C[C@H]2N(C(=O)OC(C)(C)C)O1	.	.	i	.
O=[N+]([O-])c1cccc(S(=O)(=O)Nc2nc3ccccc3nc2Nc2cccc(S(=O)(=O)N3CCCCC3)c2)c1	.	.	-5.3*	.
CN(C(=O)CSc1nc(C2CC2)n(-c2ccccc2)n1)C1CCS(=O)(=O)C1 (configuration not stated)	.	.	i	.
FC(F)(F)c1cccc(NC(=S)Nc2ccc(Cl)cc2Cl)c1	i	i	i	100*
O=c1cc(CSc2nnc(-c3cccs3)n2Cc2ccccc2)nc2sc3ccccc3n12	i	i	i	100*
CN(C(=O)/C(N=Nc1cccc(C(F)(F)F)c1)=C(\O)C(F)(F)F)c1ccccc1	i	i	i	100*
Cc1ccc(C(=O)CNc2cccc([N+](=O)[O-])c2)cc1	i	i	i	i
O=C(COc1ccc(-n2ccnc2)cc1)Nc1cccc(Cl)c1	i	i	i	25*
Cc1c(C(=O)Oc2cccc3ccccc23)cnn1-c1ccccc1	i	i	i	100*
CCOc1cc(CNCc2ccncc2)cc(Br)c1OCc1ccc(F)cc1	i	i	i	100*
Cn1c(Cc2ccccc2)nnc1SCC(=O)Nc1cccc(S(=O)(=O)NC2=NCCCCC2)c1	i	i	i	i
SMILES	CHT inh	CHT allo act	ANO1 activ	TMEM16A inh
Cc1cc(N2CCCC2)nc2ccc(NC(=S)NCCCN3CCC(C)CC3)cc12	-7.9*	i	i	i
O=C(N/N=C/c1c[nH]c2ccccc12)C1CC1(c1ccccc1)c1ccccc1 (configuration not stated)	i	i	i	i
COc1ccc(C(C#N)=C2C=CC(=NO)C(C)=C2Cl)cc1	.	.	i	.
CCN(CC)C(=O)OCCc1cc2ccccc2c(=O)o1	.	.	i	.
Cc1ccc(-n2c(SCC(=O)c3c(N)n(C4CC4)c(=O)[nH]c3=O)nnc2N2CCOCC2)cc1	.	.	i	.
CCCc1c(-c2ccc(O)cc2)nn(-c2ccc(O)cc2)c1-c1ccc(O)cc1	i	i	i	100*
COc1ccc(S(=O)(=O)N(C)C[C@H]2Oc3ccc(NS(=O)(=O)c4cccs4)cc3C(=O)N([C@H](C)CO)C[C@@H]2C)cc1	.	.	i	.
CCOC(=O)c1c(NC(=O)CCc2ccc(CC)o2)sc(C)c1C	i	i	i	i
N#CCCn1nc2c(c1N)CCC2	.	.	i	.
COc1ccccc1CNS(=O)(=O)c1ccc2c(c1)CC(C)N2C(=O)C1CCC1 (configuration not stated)	i	i	i	25*
CCOc1ccc(NS(=O)(=O)c2cc(NC(=O)CCS(=O)(=O)c3ccc(C)cc3)ccc2OC)cc1	-5.1*	i	i	i
CCC(=O)Oc1ccc(C(CC)C(CC)c2ccc(OC(=O)CC)cc2)cc1 (configuration not stated)	i	i	i	100*
O=C(C1CCN(S(=O)(=O)c2cccc3nsnc23)CC1)N1CCN(c2ccccc2F)CC1	i	i	i	i
CC(C)(C)NC(=O)N1CCC(CO)(Cc2ccccc2Cl)CC1	i	i	-6.9*	i
CN(Cc1cccs1)C(=O)c1ccc(Cl)c(S(=O)(=O)N2CCCCCC2)c1	.	.	i	.
O=C(NCc1ccc(Cl)cc1)c1n[nH]c([N+](=O)[O-])c1Cl	-8.5*	i	i	i
CC(C)[C@H](NC(=O)c1ccco1)C(=O)OCC(=O)Nc1cccc(F)c1	i	i	-41*	i
CCCCCCCCCCCCCCCC[n+]1ccc(/C=N/O)cc1	i	i	i	i
O=[N+]([O-])c1ccc(-c2nn(-c3ccccc3)cc2/C=N/n2c(-c3ccncc3)n[nH]c2=S)cc1	i	i	i	25*
O=C(CCSc1nc(-c2ccco2)cc(C(F)(F)F)n1)NCc1ccccn1	i	i	-15*	i
CCN(Cc1cnn(C)c1)C(=O)c1cc(COc2ccc3c(c2)CCCC3)on1	i	i	i	i
CC(=O)/C(C#N)=C1\NC(=O)C(Cc2ccc(C)c(C)c2)S1 (configuration not stated)	i	i	i	25*
COc1cc(/C=C2/SC(=S)N(Cc3ccccc3)C2=O)cc(Cl)c1O	i	i	i	i
Cc1cc(C)nc(SCc2nnc(SCC(=O)Nc3ccc(Cl)c(C(F)(F)F)c3)o2)n1	i	i	i	100*
CC1=NN(c2nc(-c3ccc(C)cc3)cs2)C(=O)C1N=Nc1ccc(C(N)=O)cc1 (configuration not stated)	i	i	-16*	i
SMILES	CHT inh	CHT allo act	ANO1 activ	TMEM16A inh
Cc1cc(CSC(=N)N)c(CSC(=N)N)cc1C	i	12*	i	i
CCCc1ccc(S(=O)(=O)N2CCN(Cc3ccco3)CC2)cc1	i	i	i	i
CC(=O)N1CCN(c2ccc(Oc3ccc([N+](=O)[O-])c(C(F)(F)F)c3)cc2)CC1	i	i	i	100*
CCC(/C=N/NC(=O)C(N)=O)CC	i	i	-5.3*	i
O=C(/C=C/c1cccc(C(F)(F)F)c1)Nc1cccc(C(F)(F)F)c1	i	i	-7.2*	100*
O=C(O)c1ccc(Cl)cc1Nc1nc2cc(Cl)ccc2o1	i	i	i	25*
N=c1c2c(-c3ccccc3)c(-c3ccccc3)n(Cc3ccco3)c2ncn1Cc1ccccc1	i	i	i	100*
